Publication PMC4242493, “Sequence specificity incompletely defines the genome-wide occupancy of Myc”
The full ranking holds about 33,000 sequences; the median of “normalized occupancy” is about 0.075, and the highest 2% start at about 0.095. Shown is part of a subset that was picked to be rich in the highest values.

Each sequence was assayed against MaxL homodimer (Homo sapiens, UniProt P61244 1-160) (assay: universal protein-binding microarray (PBM); PBS-based mixture, 10 nM His-tagged protein dimer, 2% milk, 200 ng/uL BSA, 50 ng/uL salmon testes DNA, 0.02% TX-100; detection with Alexa 488 anti-His antibody;; high values mean tight binding). Conditions: protein: recombinant; tags: C-terminal His-tag (pET21a); chain copies: 2; dsDNA, one strand shown.
MaxL homodimer, sequence (P61244 whole entry): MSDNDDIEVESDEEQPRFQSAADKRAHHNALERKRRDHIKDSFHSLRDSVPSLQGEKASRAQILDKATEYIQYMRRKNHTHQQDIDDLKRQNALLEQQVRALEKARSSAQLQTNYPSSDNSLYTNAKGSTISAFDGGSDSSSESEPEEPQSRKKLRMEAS
Outline: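 Binding occupancy is a fluorescence intensity normalised to the intensity of the highest-ranked sequence word. Those intensities came from 8-mers on Agilent 4 x 44 K 'all 10-mer' universal arrays incubated with 10 nM His-tagged protein dimer. Bound protein was detected with 10 ng/μL fluorophore-conjugated anti-His antibody before scanning on a GenePix 4400A.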
For GCCACGCA, the binding signal was 0.0915 normalized occupancy.
CCGCGCGC gave a binding signal of 0.0828 normalized occupancy.
Sequence GCCACGCC has a binding signal of 0.0925 normalized occupancy.
Work on CCACATAA yielded a binding signal of 0.0799 normalized occupancy.
Sequence GATGCTGC has a binding signal of 0.078 normalized occupancy.
Work on AACGTTGG yielded a binding signal of 0.0767 normalized occupancy.
With ACACGCAT the binding signal was 0.0976 normalized occupancy.
CTGCACAA gave a binding signal of 0.0745 normalized occupancy.
TGGGTCAA showed a binding signal of 0.0772 normalized occupancy.
Work on AAGCGTTC yielded a binding signal of 0.0728 normalized occupancy.
CATTAGCG gave a binding signal of 0.0779 normalized occupancy.
With GCCCACCC the binding signal was 0.087 normalized occupancy.
In the case of CAAATGCC, the binding signal is reported as 0.0743 normalized occupancy.
Sequence CATGCGCA has a binding signal of 0.125 normalized occupancy.
With GAGGTGGC the binding signal was 0.0764 normalized occupancy.
For CAAGCTGG, the binding signal was 0.0721 normalized occupancy.
CTACGTGA showed a binding signal of 0.0799 normalized occupancy.
In the case of GCTATACA, the binding signal is reported as 0.0815 normalized occupancy.
With CGGCAAGC the binding signal was 0.0718 normalized occupancy.
Sequence ACACACGG has a binding signal of 0.083 normalized occupancy.
In the case of ACCGCGTA, the binding signal is reported as 0.0727 normalized occupancy.
CTCGTGGA showed a binding signal of 0.103 normalized occupancy.
Work on ATGAGGGG yielded a binding signal of 0.0902 normalized occupancy.
Sequence ACGTAGCG has a binding signal of 0.0805 normalized occupancy.
For CCACCTCG, the binding signal was 0.0794 normalized occupancy.
Work on ATACACGG yielded a binding signal of 0.0846 normalized occupancy.
For CGTGACCA, the binding signal was 0.0992 normalized occupancy.
CAGTTATA was tested, and the binding signal was 0.0794 normalized occupancy.
For AGCCATGC, the binding signal was 0.0996 normalized occupancy.
With CTGTGCAA the binding signal was 0.0754 normalized occupancy.
Work on CATGAGAG yielded a binding signal of 0.0941 normalized occupancy.
Work on ACGACGTG yielded a binding signal of 0.0963 normalized occupancy.
Work on CAAGTCGC yielded a binding signal of 0.0719 normalized occupancy.
In the case of GAGACCCA, the binding signal is reported as 0.0745 normalized occupancy.
In the case of CTATTGTC, the binding signal is reported as 0.079 normalized occupancy.
With AGCCACGC the binding signal was 0.109 normalized occupancy.
Work on CAGCGCGC yielded a binding signal of 0.0795 normalized occupancy.
Sequence AGCATACT has a binding signal of 0.0804 normalized occupancy.
Work on CACGCGGC yielded a binding signal of 0.151 normalized occupancy.
With ATCATGAC the binding signal was 0.0868 normalized occupancy.
With CTTTGACC the binding signal was 0.0868 normalized occupancy.
CGTCACGA showed a binding signal of 0.0766 normalized occupancy.
With CAGTTGCA the binding signal was 0.0721 normalized occupancy.
CGTAATTC showed a binding signal of 0.0757 normalized occupancy.
In the case of CCGTGAGG, the binding signal is reported as 0.0784 normalized occupancy.
Sequence AGAATGTG has a binding signal of 0.0881 normalized occupancy.
Work on CCCATGGA yielded a binding signal of 0.0846 normalized occupancy.
Work on ATGCACGA yielded a binding signal of 0.0913 normalized occupancy.
In the case of CCATGGAC, the binding signal is reported as 0.0837 normalized occupancy.
GAGCACAC was tested, and the binding signal was 0.0956 normalized occupancy.
For CGCACGCG, the binding signal was 0.121 normalized occupancy.
For AACATGCG, the binding signal was 0.101 normalized occupancy.
CAACGTCA showed a binding signal of 0.0743 normalized occupancy.
Work on TCACACGA yielded a binding signal of 0.0859 normalized occupancy.
In the case of ACCTGATG, the binding signal is reported as 0.0825 normalized occupancy.
TAAAGGAA was tested, and the binding signal was 0.0741 normalized occupancy.
In the case of AGCACACA, the binding signal is reported as 0.0906 normalized occupancy.
With ATATGATC the binding signal was 0.0857 normalized occupancy.
For AGCACACG, the binding signal was 0.0942 normalized occupancy.
Work on CTATTAAC yielded a binding signal of 0.0779 normalized occupancy.
With AGCCTCTC the binding signal was 0.0729 normalized occupancy.
In the case of AGATGCCA, the binding signal is reported as 0.0772 normalized occupancy.
Work on TCCCTCCA yielded a binding signal of 0.075 normalized occupancy.
Sequence AAGAATTG has a binding signal of 0.0747 normalized occupancy.
In the case of CAAGCGAG, the binding signal is reported as 0.0757 normalized occupancy.
CAATGCGG gave a binding signal of 0.0873 normalized occupancy.
With ATTAAGGA the binding signal was 0.0744 normalized occupancy.
Work on CGTGATCA yielded a binding signal of 0.0962 normalized occupancy.
For CCGTGTAA, the binding signal was 0.0797 normalized occupancy.
Sequence ACACCACG has a binding signal of 0.0983 normalized occupancy.
AACGAGTG showed a binding signal of 0.0753 normalized occupancy.
Work on ACCACAAA yielded a binding signal of 0.0758 normalized occupancy.
AAACATGC gave a binding signal of 0.0937 normalized occupancy.
ATGTGGAC gave a binding signal of 0.0955 normalized occupancy.
With AACATATG the binding signal was 0.1 normalized occupancy.
With AGGTGGGC the binding signal was 0.0818 normalized occupancy.
In the case of ACCATGGC, the binding signal is reported as 0.0734 normalized occupancy.
Sequence CATTATTA has a binding signal of 0.0832 normalized occupancy.
Work on CTGTAATA yielded a binding signal of 0.0777 normalized occupancy.
In the case of CTATGCTC, the binding signal is reported as 0.0822 normalized occupancy.
With ACACGCCC the binding signal was 0.0863 normalized occupancy.
In the case of GATGCACC, the binding signal is reported as 0.0775 normalized occupancy.
ATCGCGTC gave a binding signal of 0.0719 normalized occupancy.
In the case of AATGTGAC, the binding signal is reported as 0.0908 normalized occupancy.
In the case of ACATCACC, the binding signal is reported as 0.0798 normalized occupancy.
Work on AAAGCAGT yielded a binding signal of 0.0719 normalized occupancy.
AACGTGTA gave a binding signal of 0.11 normalized occupancy.
AGTCCCCC was tested, and the binding signal was 0.0801 normalized occupancy.
CATGCACC gave a binding signal of 0.0986 normalized occupancy.
Work on CGTATGAC yielded a binding signal of 0.0817 normalized occupancy.
CTGCTCCC gave a binding signal of 0.0741 normalized occupancy.
In the case of CATGCAGA, the binding signal is reported as 0.0959 normalized occupancy.
CAACATGA was tested, and the binding signal was 0.0936 normalized occupancy.
With ACCACCTC the binding signal was 0.0834 normalized occupancy.
AGCATTCC gave a binding signal of 0.0752 normalized occupancy.
For CGTGCGCC, the binding signal was 0.0922 normalized occupancy.
In the case of CACAGTCA, the binding signal is reported as 0.0797 normalized occupancy.
GTGAATAA showed a binding signal of 0.0848 normalized occupancy.
In the case of CGAAAGCA, the binding signal is reported as 0.0741 normalized occupancy.
TATGTGAA was tested, and the binding signal was 0.0871 normalized occupancy.
In the case of GCGTTCAC, the binding signal is reported as 0.0758 normalized occupancy.
For ACTTTACC, the binding signal was 0.0744 normalized occupancy.
Work on CCTAGTGC yielded a binding signal of 0.0733 normalized occupancy.
AGACGTCC gave a binding signal of 0.0732 normalized occupancy.
For GACGCGTC, the binding signal was 0.0757 normalized occupancy.
ACCATATC was tested, and the binding signal was 0.0845 normalized occupancy.
Sequence CATACACA has a binding signal of 0.0892 normalized occupancy.
Sequence CCCATGTC has a binding signal of 0.0854 normalized occupancy.
AATGCATC gave a binding signal of 0.0763 normalized occupancy.
For ACCACGGA, the binding signal was 0.0736 normalized occupancy.
AGACATGC showed a binding signal of 0.102 normalized occupancy.
ACACGTGG gave a binding signal of 0.852 normalized occupancy.
In the case of ATGCATCC, the binding signal is reported as 0.0863 normalized occupancy.
ATGTGCGC showed a binding signal of 0.0928 normalized occupancy.
For CAACGTAA, the binding signal was 0.0776 normalized occupancy.
CACGCTTA gave a binding signal of 0.103 normalized occupancy.
With ATGTGGTC the binding signal was 0.0985 normalized occupancy.
AAGTGTGC gave a binding signal of 0.0869 normalized occupancy.
ACACGAGT gave a binding signal of 0.0979 normalized occupancy.
CGGCACAA was tested, and the binding signal was 0.0773 normalized occupancy.
CATACATG gave a binding signal of 0.0969 normalized occupancy.
Sequence ATTTACGC has a binding signal of 0.0786 normalized occupancy.
For ACAATAGA, the binding signal was 0.0762 normalized occupancy.
With TATTACAA the binding signal was 0.0802 normalized occupancy.
In the case of CTTCCCCA, the binding signal is reported as 0.0787 normalized occupancy.
ACGTGGGA gave a binding signal of 0.0998 normalized occupancy.
Sequence CTATGCAC has a binding signal of 0.0874 normalized occupancy.
Work on TCACGCAA yielded a binding signal of 0.0764 normalized occupancy.
GCATGATA gave a binding signal of 0.0994 normalized occupancy.
In the case of GTCACCTA, the binding signal is reported as 0.0725 normalized occupancy.
With CCACGCCG the binding signal was 0.0985 normalized occupancy.
CTTACTAA was tested, and the binding signal was 0.0721 normalized occupancy.
GGTAGTCA was tested, and the binding signal was 0.0743 normalized occupancy.
ACTGTAAT showed a binding signal of 0.0778 normalized occupancy.
Work on TACGTGCA yielded a binding signal of 0.0875 normalized occupancy.
Sequence AACGCTGT has a binding signal of 0.0729 normalized occupancy.
For CGTGCACA, the binding signal was 0.0958 normalized occupancy.
ATTATTCG showed a binding signal of 0.0765 normalized occupancy.
Sequence GAATTCTA has a binding signal of 0.0768 normalized occupancy.
Sequence CATGCTTC has a binding signal of 0.106 normalized occupancy.
AACACGTT gave a binding signal of 0.128 normalized occupancy.
Sequence ATAACATA has a binding signal of 0.0882 normalized occupancy.
With AAATGTAG the binding signal was 0.0793 normalized occupancy.
With AACGTGCT the binding signal was 0.115 normalized occupancy.
Sequence CCCTAAAA has a binding signal of 0.076 normalized occupancy.
With AATGTCAA the binding signal was 0.0742 normalized occupancy.
Sequence AAGCGCGG has a binding signal of 0.0752 normalized occupancy.
In the case of ACAGCGTG, the binding signal is reported as 0.123 normalized occupancy.
With GACCAGCA the binding signal was 0.0755 normalized occupancy.
CCAAACGC gave a binding signal of 0.073 normalized occupancy.
CAACATCG gave a binding signal of 0.0784 normalized occupancy.
With AATGCACC the binding signal was 0.0777 normalized occupancy.
Work on GTGGACCA yielded a binding signal of 0.0775 normalized occupancy.
In the case of CGAATAAA, the binding signal is reported as 0.0729 normalized occupancy.
AATGGCTC was tested, and the binding signal was 0.0777 normalized occupancy.
With GCGCGTTA the binding signal was 0.0795 normalized occupancy.
CGCATGCA showed a binding signal of 0.122 normalized occupancy.
Sequence GCACGAGC has a binding signal of 0.085 normalized occupancy.
Sequence ATGCGCAC has a binding signal of 0.0828 normalized occupancy.
With CAATTTCA the binding signal was 0.0751 normalized occupancy.
ACGATCAA showed a binding signal of 0.0748 normalized occupancy.
With ACTCGACT the binding signal was 0.0722 normalized occupancy.
Sequence AGGGCATA has a binding signal of 0.0779 normalized occupancy.
Work on ACTCCAGT yielded a binding signal of 0.0743 normalized occupancy.
Sequence ACGCACGT has a binding signal of 0.0986 normalized occupancy.
In the case of CACGCATG, the binding signal is reported as 0.121 normalized occupancy.
CATGTACA gave a binding signal of 0.0958 normalized occupancy.
Work on ACACCACA yielded a binding signal of 0.083 normalized occupancy.
Sequence AGGCATTG has a binding signal of 0.0775 normalized occupancy.
With GTTTGTGA the binding signal was 0.0718 normalized occupancy.
With AGGTGCAC the binding signal was 0.0767 normalized occupancy.
In the case of CCTACAGG, the binding signal is reported as 0.0722 normalized occupancy.
Work on CTAACATC yielded a binding signal of 0.0796 normalized occupancy.
Work on ACATGGCC yielded a binding signal of 0.0878 normalized occupancy.
CCACACAC showed a binding signal of 0.0837 normalized occupancy.
CCATGGTA showed a binding signal of 0.0851 normalized occupancy.
Work on CTCTCCAC yielded a binding signal of 0.0859 normalized occupancy.
